In PubChem BioAssay (Tox21) one finds outcome and activity change, negative = cytotoxicity data, which are given here for 40 compounds.

Records with an inconclusive call do not appear. The source made the active and inactive calls. The call rests on the fitted dose curve.
On the % scale 0 is the no-effect control and ±100 the full control effect.

This assay in a line: qHTS assay to identify small molecule agonists of the endoplasmic reticulum stress response signaling pathway - cell viability counter screen (AID 1159517). Further: nearly all actives have a fitted effect of over 50% in size. The conditions noted are these: ESRE-bla HeLa viability, CellTiter-Glo luminescence, 5 h; series mostly up to 61 µM. An excerpt: U.S. Tox21 Program National Center for Advancing Translational Sciences [NCATS] NIH Chemical Genomics Center [NCGC] U.S. Environmental Protection Agency [EPA] National Institutes of Environmental Health Sciences [NIEHS] National Toxicology Program [NTP] U.S. Food and Drug Administration [FDA] Tox21 Assay Overview: Endoplasmic Reticulum (ER) plays an important role in cellular signaling, protein folding/maturation, stress response, lipid biosynthesis, calcium storage and release etc. Under stress conditions, proteins in ER misfold or unfold, and leading to the expression of ER stress responsive genes. ER stress has been associated with a variety of pathophysiological conditions such as cancer, inflammation, neurodegenerative diseases, diabetes, ischemic heart disease etc. To identify the compounds that induce ER stress response, an ER stress reporter cell line, CellSensor ESRE-bla HeLa (Life Technologies, Carlsbad, CA) containing a beta-lactamase reporter gene under control of the Endoplasmic reticulum Stress Response Element (ESRE) was used to screen Tox21 10K compound library. The cytotoxicity of the Tox21 compound library against the ESRE-bla HeLa cell line was tested in parallel by measuring cell viability using the CellTiter-Glo assay in the same wells.
Tox21 Assay Protocol Summary: ESRE-bla HeLa cells were dispensed at 1,500 cells/6 uL of assay medium per well into black wall/clear-bottom 1536-well plates using a Multidrop Combi (ThermoFisher Scientific, Waltham, MA) dispenser. After the assay plates were incubated at 37 C and 5% CO2 for an overnight, 23 nL of compounds dissolved in DMSO, positive controls or DMSO only was transferred to the assay plate by a Pintool station (Kalypsys, San Diego, CA). The assay plates were incubated at 37 C and 5% CO2 for 5 hr. One uL of LiveBLAzer B/G FRET substrate (Life Technologies) was added using a FRD (Flying Reagent Dispenser, Aurora Discovery, San Diego, CA) and the plates were incubated at room temperature for 2 hr. Fluorescence intensity (405 nm excitation, 460 nm and 530 nm emissions) was measured using an Envision plate reader (PerkinElmer, Shelton, CT). For cytotoxicity, 4 ul/well of CellTiter-Glo reagent was added into the assay plates using an FRD. After 30 min incubation at room temperature, the luminescence intensity was measured using a ViewLux plate reader (PerkinElmer).
As for `CN(C)CCOCCN(C)CCO`, the compound was classed as inactive. For the compound `O=C(CN1CCN(Cc2ccc3c(c2)OCO3)CC1)N1c2ccccc2Sc2ccccc21`, the outcome was inactive.

As to `CC(C)CCO`, the outcome was inactive. Same read-out and setting: then `CCOC(=O)OCC/C(SC(=O)OCC)=C(\C)N(C=O)Cc1cnc(C)nc1N`, with “inactive”; and `C=C(C)C(=O)OC1CC(C)CC(C)(C)C1` (stereo not given), with “inactive”. Turning to `CC(=O)OC(C)(C)Cc1ccccc1`, the outcome was inactive. Turning to `CC(C)c1ccccc1O`, the compound was classed as inactive. Still for that read-out and setting: next, `C[C@H](CCC(=O)NCC(=O)O)[C@H]1CC[C@H]2[C@@H]3[C@H](O)C[C@@H]4C[C@H](O)CC[C@]4(C)[C@H]3C[C@H](O)[C@]12C`: “inactive”; `CC(=O)OC(C(=O)c1ccccc1)c1ccccc1` (stereo not given): “inactive”. The same measure, in the same setting: next, `CC(=O)N1CCN(c2ccc(O)cc2)CC1`: “inactive”; `CC(C)CCC(=O)CCC(C)C`: “inactive”; `COc1cccc2sc(N)nc12`: “inactive”. On the same count and under the same terms, then `C=COCCOCCOC=C`, with “inactive”; and `O=C1NC2NC(=O)NC2N1` (stereo not given), with “inactive”.

On to `Nc1ccnc(=O)[nH]1`, for which the result was inactive. Still for that read-out and setting: then `CCN1CN(CC)CN(CC)C1`, with “inactive”; and `CCNC(=O)/C=C/c1cccc(Br)c1`, with “inactive”; and `CCC(O)C(C)(C)C` (stereo not given), with “inactive”. The same measure, in the same setting: next, `CCCCCCCCCCC`: “inactive”; `NS(=O)(=O)c1cc2c(cc1Cl)NC(C(Cl)Cl)NS2(=O)=O` (stereo not given): “inactive”.

Turning to `CC1=CC[C@H](CC=O)C1(C)C`, the compound was classed as inactive. On to `CC(=O)Nc1ncc([N+](=O)[O-])s1`, for which the outcome was inactive.

`C[C@H]1O[C@H](O[C@H]2[C@H](O)[C@@H](O)[C@@H](O[C@H]3[C@H](O)[C@@H](O)[C@H](O)O[C@@H]3CO)O[C@@H]2CO)[C@H](O)[C@@H](O)[C@@H]1N[C@H]1C=C(CO)[C@@H](O)[C@H](O)[C@H]1O`: the compound was called inactive. Same read-out and setting: next, `CC1(N)CCC(C(C)(C)N)CC1` (stereo not given): “inactive”.

In the case of `O=C(Oc1ccccc1C(=O)O)c1ccccc1O`, the result was inactive. Still for that read-out and setting: then `CCCCCCCCCCCCCCCCI`, with “inactive”; and `NS(=O)(=O)c1ccccc1OC(F)(F)F`, with “inactive”; and `CCCO`, with “inactive”. The same measure, in the same setting: then `NS(=O)(=O)c1cc2c(cc1Cl)NC(CC1CCCC1)NS2(=O)=O` (stereo not given), with “inactive”; and `CC(Cl)COP(=O)(OCC(C)Cl)OCC(C)Cl` (stereo not given), with “inactive”. Same read-out and setting: then `C/C=C(\C)C(=O)OCC/C=C\CC`, with “inactive”. As for `O=c1[nH]c(=O)c2[nH]c(=O)[nH]c2[nH]1`, the activity change, negative = cytotoxicity is -24.3% [at 6.95 µM] (inactive). As for `C=CCOCC(O)CCl` (stereo not given), the call was inactive. `O=C(O)CCNC(=O)c1ccccc1`: the outcome was inactive.

As to `CCCOCCOCCOCCO`, the call was inactive. On to `O=C(O)c1c(Cl)ccc(Cl)c1Cl`, for which the outcome was inactive. Same read-out and setting: next, `O=C(O)c1ccc(OCCN2CCCCC2)cc1`: “inactive”; `Nc1c(NC/C=C\COc2cc(CN3CCCCC3)ccn2)c(=O)c1=O`: “inactive”; `N#CCCOCCOCCC#N`: “inactive”. As to `CC(C)(C)c1ccc(C=O)cc1`, the result was inactive.
